# PubChem BioAssay (NCATS)
# Results filed as inconclusive are left out. Entries that show only a call come without a potency. The source made the active and inactive calls. Calls follow the shape of the dose curve; as a rule, active = well fitted inhibition curve with a large enough effect; inconclusive = small, poorly fitted or top-dose-only effect; inactive = flat fitted curve, though single readings scatter.
# Molecular target: Glutathione peroxidase 1 (Homo sapiens) (UniProt P07203)
# Assay: Primary qHTS Assay for Inhibitors of Recombinant Selenoprotein Glutathione Peroxidase 1 (GPX1) (AID 1845191)
# Conditions: recombinant GPX1, GR-coupled NADPH fluorescence, 15 min; series mostly up to 48.8 µM
# Outline: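 GR-coupled readout: NADPH consumption tracked by fluorescence, ex 340/em 450 nm, at t=0 and after 15 min at RT. Final mix 10 nM GPX1, 1 mM GSH, 0.5 mM CHP, 0.5 mM NADPH, 100 nM GR, 0.01% BSA, following 30 min enzyme–compound preincubation.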
# Also: nearly all actives have a fitted effect of over 65% in size.
# Chain of Glutathione peroxidase 1 (Homo sapiens) (P07203 whole entry, looked up): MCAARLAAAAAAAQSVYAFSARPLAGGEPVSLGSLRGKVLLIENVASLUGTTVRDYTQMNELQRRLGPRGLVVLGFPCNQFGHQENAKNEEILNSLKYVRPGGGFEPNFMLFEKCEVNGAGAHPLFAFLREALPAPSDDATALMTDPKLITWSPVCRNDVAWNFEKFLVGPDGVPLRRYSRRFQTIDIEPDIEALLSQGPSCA
row,SMILES,Potency
1,Cc1[nH]c(/C=C2\C(=O)Nc3ccc(F)cc32)c(C)c1C(=O)NC[C@H](O)CN1CCOCC1,inactive
2,CCCCn1c(-c2ccccc2)nc(-c2ccccc2)c1CN(Cc1ccc2c(c1)OCO2)Cc1ccc2c(c1)OCO2,inactive
3,COc1ccc(CNC(=O)Nc2ncc([N+](=O)[O-])s2)cc1,inactive
4,O=C(NCc1ccc(Oc2ccccc2)cc1)c1nc(-c2cc(Br)c(O)c(Br)c2)no1,inactive

# Molecular target: Phospholipid hydroperoxide glutathione peroxidase GPX4 (Homo sapiens) (UniProt P36969)
# Sequence (P36969 whole entry, looked up): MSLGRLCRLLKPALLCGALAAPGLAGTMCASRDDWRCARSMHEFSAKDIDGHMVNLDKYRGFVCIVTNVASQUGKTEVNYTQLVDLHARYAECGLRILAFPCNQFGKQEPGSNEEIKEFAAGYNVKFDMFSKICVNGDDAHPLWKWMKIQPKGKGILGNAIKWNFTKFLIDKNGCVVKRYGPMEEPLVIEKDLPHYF
# Assay: Primary qHTS Assay for Inhibitors of Recombinant Selenoprotein Glutathione Peroxidase 4 (GPX4) (AID 1845192); also: potency is read from the fitted curve at half-maximal effect
# Conditions: recombinant GPX4, GR-coupled NADPH fluorescence, 15 min; series mostly up to 50 µM
# Outline: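 Steps: GPX4 plus compound, 30 min RT; add GR/GSH/NADPH master mix; start with cumene hydroperoxide; read 340/450 nm fluorescence at 0 and 15 min. Finals were 200 nM GPX4, 1 mM GSH, 0.5 mM CHP, 0.5 mM NADPH, 100 nM GR.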
row,SMILES,Potency
1,O=[N+]([O-])c1ccc(-[n+]2nc(-c3ccccc3)nn2-c2ccc(I)cc2)cc1,inactive
2,COc1ccccc1NC(=O)Nc1ccc2ccccc2c1,inactive
3,C=C(C)C(=O)OC1[C@@H]2C(=C)C(=O)O[C@@H]2C[C@@H](C)[C@@H]2C=CC(=O)[C@@]12C (stereo partly specified),inactive
4,CC(C)[C@@H](C)/C=C/[C@@H](C)[C@H]1CC[C@H]2C3=CC=C4C[C@@H](O)CC[C@]4(C)C3=CC[C@]12C,inactive
5,Cn1c(NC[C@@H](N)Cc2ccccc2)nc(-c2ccncc2)c(-c2ccc3ccccc3c2)c1=O,inactive
6,CC1(C)CC[C@]2(C(=O)OC3OC(CO)C(O)C(O)C3O)CC[C@]3(C)C(=CCC4[C@@]5(C)CC[C@H](OC6OC(C(=O)O)C(O)C(O)C6O)C(CO)(CO)C5CC[C@]43C)[C@@H]2C1 (stereo partly specified),inactive
7,Nc1ncnc2c1ncn2[C@@H]1O[C@H](CO)C[C@H]1O,inactive
8,CCOC(=O)c1cnn(-c2ccc(NC(=O)C(Cl)=C(Cl)Cl)cc2)c1C(F)(F)F,inactive
9,CC(=O)N1c2ccc(-c3ccc(C(=O)O)cc3)cc2C(Nc2ccc(Cl)cc2)CC1C (stereo unspecified),inactive
10,COc1ccc(C(=O)N(CCC(C)C)Cc2nc(C)c(C)n2Cc2ccccc2C)c(OC)c1,inactive
11,O=C(Nc1ccc(F)cc1)N1CCc2ccccc2C1c1ccc(C(F)(F)F)cc1 (stereo unspecified),inactive
12,C[C@@H]1COCCN1c1cc(C2(S(C)(=N)=O)CC2)nc(-c2ccnc3[nH]ccc23)n1 (stereo partly specified),20.2 µM (active)
13,Cc1ccc(C(=O)N2CCN(c3ccc([N+](=O)[O-])cc3)CC2)cc1Cl,inactive
14,CN(C)C(=O)c1cc2cnc(Nc3ccc(N4CCNCC4)cn3)nc2n1C1CCCC1,inactive
15,C=C1/C(=C/C=C2\CCC[C@]3(C)[C@@H]([C@H](C)/C=C/C(=O)C4CC4)CC[C@@H]23)C[C@@H](O)C[C@@H]1O,inactive
16,CC1OC2OC3C(OCC(O)C3O)OC(=O)C34CCC(C)(C)CC3C3=CCC5C6(C)CC(O)C(OC7OC(CO)C(O)C(O)C7OC7OCC(OC(=O)CC(C)(O)CC(=O)OC1C(OC1OCC(O)C(O)C1O)C2O)C(O)C7O)C(C)(CO)C6CCC5(C)C3(C)CC4O (stereo unspecified),inactive
17,CC(C)(C)c1ccc(-c2nc3ccccc3[nH]2)cc1,inactive
18,COc1cc(O)c(C(=O)CCc2ccc(O)cc2)c(O[C@@H]2O[C@H](CO)[C@@H](O)[C@H](O)[C@H]2O)c1,inactive
19,CCN1CCN(Cc2ccc(-c3cc4c(NC(C)c5ccccc5)ncnc4[nH]3)cc2)CC1 (stereo unspecified),14.3 µM (active)

row,SMILES,Potency
1,CN1CCN(C(=O)c2ccc(Nc3nccc(-c4cccs4)n3)cc2Cl)CC1,inactive
2,Cc1ccc2c(Nc3ccc(Cl)cc3)nccc2c1Nc1ncccc1-c1ncnc2nc[nH]c12,inactive
3,COc1ccccc1-c1cc(Nc2cccc(CS(N)(=O)=O)c2)ncn1,inactive
4,Cc1ccc(C2(COC(=O)C(C)C)CO2)c(OC(=O)C(C)C)c1 (stereo unspecified),inactive
5,CC1(C)CC23[C@@H]4CC(=O)[C@@H]2COC(=O)[C@@H]3CC[C@H]41,inactive
6,COc1cc2ncnc(Oc3cccc(NC(=O)Nc4cc(C(C)(C)C(F)(F)F)on4)c3)c2cc1OC,inactive
7,O=C(NNc1ccccc1)c1ccncc1,inactive
8,CN(CCCNC(=O)c1ccc2nc3c(c(Cl)c2c1)CCCC3)Cc1ccccc1,inactive
9,C=CC(=O)Nc1cc(Nc2nccc(-c3cn(C)c4ccccc34)n2)c(OC)cc1N(C)CCN(C)C,inactive
10,CCN(CCCOc1ccc2c(Nc3cc(CC(=O)Nc4cccc(F)c4)[nH]n3)ncnc2c1)CCOP(=O)(O)O,inactive
11,OCC(Cc1ccccc1)Nc1nc(Oc2ccc3c(c2)CCC3)nc2c1ncn2Cc1ccc(-c2ccccc2)cc1 (stereo unspecified),inactive
12,CCN(CC)c1ccc(C(=C2C=CC(=[N+](CC)CC)C=C2)c2cc(S(=O)(=O)O)ccc2S(=O)(=O)[O-])cc1,inactive
13,O=C(NC(NC(=S)Nc1ccc(F)c([N+](=O)[O-])c1)C(Cl)(Cl)Cl)C(c1ccccc1)c1ccccc1 (stereo unspecified),inactive
14,Cc1[nH]c(/C=C2\C(=O)Nc3ccc(F)cc32)c(C)c1C(=O)NC[C@H](O)CN1CCOCC1,inactive
15,CC1CCC2C(=CCC(O)C2(C)C)C1(C)Cc1c(O)cc(CO)c(C=O)c1O (stereo unspecified),inactive
16,CCCCn1c(-c2ccccc2)nc(-c2ccccc2)c1CN(Cc1ccc2c(c1)OCO2)Cc1ccc2c(c1)OCO2,inactive
17,COc1ccc(CNC(=O)Nc2ncc([N+](=O)[O-])s2)cc1,inactive
18,O=C(NCc1ccc(Oc2ccccc2)cc1)c1nc(-c2cc(Br)c(O)c(Br)c2)no1,inactive
